{"source": "PubChem BioAssay AID1315", "about": "(University of Pittsburgh Molecular Library Screening Center, 2008)", "note": "The other results are listed elsewhere or left out. A number with no mark means an inactive call. No rule for the calls is given here."}
{"experiment": "fluorescence polarization interference in PKD1 assay, artefact control for PKD1 inhibitor project, biochemical, 140K library (AID 1315)", "details": "PKD1 FP assay interference counter-screen, at 10 µM, stronger effect = higher value", "units": {"inhibition": "%"}}
{"molecule": "COc1ccccc1C(=O)NN1C(=O)C2C3C=CC(O3)C2C1=O", "note": "(stereo not drawn)", "inhibition": -4.38}
{"molecule": "COc1ccc(Nc2cc(C)nc(-n3nc(C)cc3C)n2)cc1", "inhibition": -21.9}
{"molecule": "Cc1ccc(NC(=O)C2CCCN(S(=O)(=O)c3c(C)noc3C)C2)c(C)c1", "note": "(stereo not drawn)", "inhibition": -13.6}
